In PubChem BioAssay AID687001 (Broad Institute, 2013):
Entries with a potency or affinity are not part of this list. Active and inactive are the calls of the source.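 How the source made its calls: active means signal-lowering compounds whose fitted half-maximal concentration is at or below twice the top tested dose in every run; inconclusive means runs disagree, flat 30 to 70% inhibition, or poor curve fit; inactive means the rest.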

Target: Protein S100-A4 (Homo sapiens) (UniProt P26447)
Test: S100A4-myosin IIA binding inhibitor potency, dose response, biochemical, fluorescence polarization, cherry-picked hits (AID 687001)

Sequence of Protein S100-A4 (Homo sapiens) (P26447 whole entry, looked up): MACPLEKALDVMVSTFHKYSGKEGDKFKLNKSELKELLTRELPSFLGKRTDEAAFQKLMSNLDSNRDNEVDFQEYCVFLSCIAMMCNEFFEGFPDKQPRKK

SMILES | outcome
CN(C(=O)CCc1cn(C)c2ccccc12)c1ccc(Oc2cccnc2)cc1 | inactive
O=C(CC1C[C@H](C(=O)N2CCCCC2)[C@@]2(CCc3ccccc3)c3[nH]c4ccccc4c3CCN2C1=O)NCCC1=CCCCC1 (some centres undefined) | inactive
O=C(C1CCCC1)N1CCCCN2[C@H](CO)[C@@H](c3ccc(C#CC4(O)CCCC4)cc3)[C@H]2C1 | inactive
CCCNC(=O)N1C[C@H](O)COC[C@@H]2O[C@H](CC(=O)N[C@H]3CCN(Cc4ccccc4)C3)CC[C@H]21 | inactive
CC(OC(=O)CSCC(=O)Nc1ccc(Cl)cc1)C(=O)N(C)Cc1ccccc1 (centres undefined) | inactive
COCC(=O)N1[C@@H](C#N)[C@H](c2ccc(-c3cccc(F)c3)cc2)[C@@H]1CO | inactive
COc1ccc(CN(C)C[C@H]2Oc3c(NC(=O)NC(C)C)cccc3C(=O)N([C@H](C)CO)C[C@H]2C)cc1 | inactive
CCC(c1nc2ccccc2[nH]1)n1c(-c2cccnc2)nc2ccccc21 (centres undefined) | inactive
CN(C)C(=O)c1cccc(-c2ccc3c(c2)[C@H]2[C@H](CCN2C(=O)C2CC2)[C@@H](CO)N3)c1 | inactive
CCCc1cc(C(=O)Nc2cccc3ccccc23)n(C)n1 | inactive
CCCNC(=O)Nc1ccc2c(c1)OC[C@@H](C)N(C(=O)C1CC1)C[C@H](C)[C@@H](OC)CN(C)C2=O | inactive
COCC(=O)Nc1ccc2c(c1)[C@@H]1C[C@@H](CC(=O)N3CCOCC3)O[C@@H](CO)[C@@H]1O2 | inactive
NS(=O)(=O)c1ccc(NCc2cnc3ccccc3c2)cc1 | inactive
CCC(=O)Nc1ccc2c(c1)OC[C@H](C)N(C(=O)CC1CC1)C[C@H](C)[C@H](OC)CN(C)C2=O | inactive
